# Test results: ChEMBL document CHEMBL4513141, “CO-ADD screening of NIH (USA) - Clinical Collection” (2021)
# Potency and affinity values are given separately. Square brackets hold non-standard residues; d marks the D form. Peptide text beside a SMILES is read from it. pGlu = O=C1CC[C@@H](C(=O)O)N1; Thz = O=C(O)[C@@H]1CSCN1
# Assays:
# [1] = test system: Klebsiella pneumoniae; conditions: Concentration 20 uM; ASSAY_TEST Inhibition of Bacterial Growth; detection method Absorption (OD600); MEDIA CAMHB; plate type 384well; NBS; CORNING #3640; time 18 hr
# [2] = test system: Candida albicans; conditions: 20 µM
# [3] = test system: Cryptococcus neoformans; conditions: Concentration 20 uM; ASSAY_TEST Inhibition of Fungal Growth; detection method Resazurin; Absorption (OD600-OD570); plate type 384well; NBS; CORNING #3640
SMILES,Inhibition [1] [%],Inhibition [2] [%],Inhibition [3] [%]
O=C1c2c(O)cc(O)cc2O[C@H](c2ccc(O)c(O)c2)[C@H]1O [(+)-TAXIFOLIN],12.56,3.72,-3.68
CC(=O)CCCCn1c(=O)c2c(ncn2C)n(C)c1=O [PENTOXIFYLLINE],12.41,2.65,-7.44
C[C@H]1C[C@@H]2[C@H]([C@@H](O)C[C@@]3(C)[C@H]2CC[C@]3(O)C(=O)CO)[C@@]2(C)C=CC(=O)C=C12 [METHYLPREDNISOLONE],20.28,2.95,-7.56
CC(=O)O[C@]1(C(C)=O)CC[C@H]2[C@@H]3C[C@H](C)C4=CC(=O)CC[C@]4(C)[C@H]3CC[C@@]21C [MEDROXYPROGESTERONE ACETATE],17.28,4.88,-5.46
C=CCc1ccc(O)c(-c2ccc(O)c(CC=C)c2)c1 [HONOKIOL],7.54,3.92,0.25
C[C@]12CCC(=O)C=C1CC[C@@H]1[C@@H]2C(=O)C[C@@]2(C)[C@H]1CC[C@]2(O)C(=O)CO [CORTISONE],16.58,4.46,0.81
COc1ccnc(C[S+]([O-])c2nc3cc(OC(F)F)ccc3[n-]2)c1OC.O.[Na+] (configuration not stated) [PANTOPRAZOLE SODIUM],5.85,19.6,-26.37
CCOc1cc(N)c(Cl)cc1C(=O)NCC1CN(Cc2ccc(F)cc2)CCO1.O=C(O)CC(O)(CC(=O)O)C(=O)O (configuration not stated) [MOSAPRIDE CITRATE],16.24,1.57,-5.5
Cc1cnc(C(=O)NCCc2ccc(S(=O)(=O)NC(=O)NC3CCCCC3)cc2)cn1 [GLIPIZIDE],8.44,3.06,-1.88
CN(C)CCCN1c2ccccc2CCc2ccc(Cl)cc21.Cl [CLOMIPRAMINE HYDROCHLORIDE],18.4,2.36,-9.01
Cl.O=C1CN2Cc3c(ccc(Cl)c3Cl)N=C2N1 [ANAGRELIDE HYDROCHLORIDE],18.04,3.23,-6.07
Nc1nc(O)c2ncn(CCC(CO)CO)c2n1 [PENCICLOVIR],17.55,0.56,-9.17
CCOC(=O)[C@@H](CCc1ccccc1)N[C@@H](C)C(=O)N1CCC[C@H]1C(=O)O.O=C(O)/C=C\C(=O)O,10.36,0.69,-1.23
CC(C)(S)C(N)C(=O)O (stereo not drawn) [DL-PENICILLAMINE],8.23,3.66,-9.16
CC(C)NCC(O)COc1ccc(COCCOC(C)C)cc1.CC(C)NCC(O)COc1ccc(COCCOC(C)C)cc1.O=C(O)/C=C/C(=O)O (configuration not stated) [BISOPROLOL FUMARATE],12.19,0.23,-4.67
OCc1cccnc1 [NICOTINYL ALCOHOL],6.16,2.84,-7.14
CN(C)CC[C@@H](c1ccc(Cl)cc1)c1ccccn1.O=C(O)/C=C\C(=O)O [DEXCHLORPHENIRAMINE MALEATE],21.61,2.45,-7.42
CCCc1cc(=O)[nH]c(=S)[nH]1 [PROPYLTHIOURACIL],16.2,3.22,-1.39
O=C(NCCO[N+](=O)[O-])c1cccnc1 [NICORANDIL],15.28,1.66,-0.1
CN(C)CCCN1c2ccccc2CCc2ccccc21.Cl [IMIPRAMINE HYDROCHLORIDE],11.14,0.7,0.01
CC1(C)O[C@@H]2C[C@H]3[C@@H]4C[C@H](F)C5=CC(=O)C=C[C@]5(C)[C@H]4[C@@H](O)C[C@]3(C)[C@]2(C(=O)CO)O1 [FLUNISOLIDE],10.74,7.13,-6.19
O=C1CC[C@@H](C(=O)N2CSC[C@H]2C(=O)O)N1 [PIDOTIMOD] ([pGlu]-[Thz]-OH),9.73,0.05,-3.45
CC(C(=O)O)c1cccc(C(=O)c2ccccc2)c1 (configuration not stated) [KETOPROFEN],8.94,5.45,-5.87
Cl.O=C1c2c(O)ccc(O)c2C(=O)c2c(NCCNCCO)ccc(NCCNCCO)c21,7.11,-4.12,21.29
